EBV gp42 inh = inhibitors of Epstein-Barr virus glycoprotein 42. AID 1085. inhibition, % (tested at 21.74 µM). Q1HVG2. Fluorescence polarization binding assay, mP read-out. actives 0.42% (n = 220,000); in the data active = inhibition above about 50%
Keap1 Nrf2 FP = Keap1-Nrf2 (human) interaction inhibition. Keap1 Kelch-Nrf2 peptide fluorescence polarization, 1536-well. inhibition, % at 9.4 µM. actives 0.15% (n = 340,000). AID 504523. Q14145; in the data active = inhibition above about 12%;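 also: human Keap1 Kelch domain with fluorescein labeled Nrf2 9mer peptide probe; 0% = neutral control wells and 100% = peptide positive control; higher means more block of Keap1 binding to Nrf2 peptide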
C-LANA FP = blocks KSHV LANA C-terminal domain binding to DNA | MBP-C-LANA/FAM-LBS DNA binding, fluorescence polarization | inhibition, % at 9 µM | actives 0.078% (n = 340,000) | AID 504423;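 active = highest replicate inhibition at or above 60% at 9 µM, even if other replicates fall short; inactive = all replicates below 60% inhibition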;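 also: 0% = neutral control wells and 100% = 4 µM acridine orange control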
RTF Ca sens inh = cardiac RTF calcium desensitization | P19429+P45379 | IANBD-labeled cardiac RTF, Ca2+ fluorescence | inhibition, % at 7.15 µM | actives 0.12% (n = 340,000);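 active = inhibition above the mean inhibition of all tested compounds plus 3 SD, cut at about 17% in these data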;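 also: assay run at fixed EC70 calcium of 1.6 mM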
eLon inh = inhibits E. coli Lon protease; actives 0.42% (n = 360,000); inhibition, % at 7.94 µM; purified E. coli Lon protease, fluorescence polarization; AID 602123; in the data active = inhibition above about 13%, passing the limit was not always enough;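 also: 0% = enzyme with probe and DMSO and 100% = no enzyme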
Target sequence (P0A9M0 whole entry, looked up): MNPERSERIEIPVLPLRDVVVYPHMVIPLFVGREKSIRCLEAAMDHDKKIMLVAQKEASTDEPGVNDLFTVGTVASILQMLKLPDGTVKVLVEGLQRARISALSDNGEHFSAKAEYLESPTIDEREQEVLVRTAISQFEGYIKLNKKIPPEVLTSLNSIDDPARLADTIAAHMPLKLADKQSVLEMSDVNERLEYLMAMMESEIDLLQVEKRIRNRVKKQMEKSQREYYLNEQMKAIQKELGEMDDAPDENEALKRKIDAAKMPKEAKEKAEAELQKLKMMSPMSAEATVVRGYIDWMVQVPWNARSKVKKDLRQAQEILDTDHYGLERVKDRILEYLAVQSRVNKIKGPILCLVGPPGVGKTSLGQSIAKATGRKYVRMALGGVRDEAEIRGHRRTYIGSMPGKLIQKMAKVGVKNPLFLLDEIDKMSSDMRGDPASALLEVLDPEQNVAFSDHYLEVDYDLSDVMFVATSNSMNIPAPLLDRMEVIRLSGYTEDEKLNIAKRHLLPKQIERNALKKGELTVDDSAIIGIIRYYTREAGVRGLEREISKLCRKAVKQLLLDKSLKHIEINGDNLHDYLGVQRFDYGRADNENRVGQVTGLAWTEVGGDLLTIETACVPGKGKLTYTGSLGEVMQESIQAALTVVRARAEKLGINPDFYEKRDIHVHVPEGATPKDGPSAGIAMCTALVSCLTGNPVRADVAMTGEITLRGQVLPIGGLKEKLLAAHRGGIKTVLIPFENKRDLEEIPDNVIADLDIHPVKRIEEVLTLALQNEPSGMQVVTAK
RTF Ca sens act = increases calcium sensitivity of human cardiac regulated thin filaments; P19429+P45379; IANBD-labeled TnC RTF fluorescence at EC20 calcium; 0% EC20 calcium, 100% full calcium; activation, % at 7.2 µM; actives 0.24% (n = 340,000); AID 493008;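 active = activation above the mean over all tested compounds plus 3 SD, cut at about 30% in these data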;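 also: rise in fluorescence read as greater calcium sensitivity of cardiac thin filaments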
E coli Lon conf = confirmation of E. coli Lon protease inhibitors; shares compounds with eLon inh; purified E. coli Lon, fluorescence polarization; inhibition, % at 7.94 µM; actives 31% (n = 1,400); AID 602230; in the data active = inhibition above about 16%;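 also: 0% = enzyme with probe and DMSO and 100% = no enzyme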
Numbers without * were called inactive; i = inactive; ? = inconclusive; . = no result given; + = active, no number. Shown are actives, neighbours in structure and some others; about 0.98% of the full set was active somewhere.

SMILES	EBV gp42 inh	Keap1 Nrf2 FP	C-LANA FP	RTF Ca sens inh	eLon inh	RTF Ca sens act	E coli Lon conf
CSc1cccc(NC(=O)CC2Oc3ccccc3NC2=O)c1 (configuration not stated)	.	1	-2	-6	5	2	.
COc1ccc(NC(=O)c2cccc(N3C(=O)c4cccc([N+](=O)[O-])c4C3=O)c2)cc1	.	1	1	-8	19*	-4	0
COc1cc(/C=C2\CCCc3c2nc2ccccc2c3C(=O)O)cc([N+](=O)[O-])c1O	.	2	7	11	6	-1	.
CCCCn1c(SCC(=O)c2ccc(O)c(O)c2)nc2ccsc2c1=O	5	-6	-2	-8	6	6	.
COc1ccc(S(=O)(=O)N2CCN(Cc3ccc4c(c3)OCO4)CC2)cc1	.	0	1	2	43*	-1	2
Cc1nn(C2CCS(=O)(=O)C2)c(C)c1CN(C)C(=O)c1ccc(F)cc1 (configuration not stated)	.	.	.	.	6	.	.
CN1CCN(CC(C)(C)NS(=O)(=O)c2ccc(Cl)cc2)CC1	-15	-3	1	-11	-4	8	.
Cc1ccccc1-n1ccnc1SCC(=O)Nc1cccc(S(=O)(=O)NC2=NCCC2)c1	.	0	0	-8	17*	1	-1
CSCCC(NS(=O)(=O)c1cccc(C(F)(F)F)c1)C(=O)N1CCN(C(=O)c2ccco2)CC1 (configuration not stated)	.	-6	-2	-2	52*	-1	2
CCSC1=N/C(=C\c2ccc(-c3ccccc3[N+](=O)[O-])o2)C(=O)S1	29	8	12	-22	37*	5	-7
Nc1ncc(-c2ccccc2)c(-c2ccc(O)cc2O)n1	.	0	-2	-9	22*	-1	7
COc1ccc(C)cc1N(CC(=O)NCCSCc1cccc(Cl)c1)S(C)(=O)=O	.	-3	0	-8	-7	4	.
COc1cc(C(=O)OCC(=O)N2c3ccccc3NC(=O)C2(C)C)ccc1OCC(C)C	.	2	-2	-14	21*	-19	-5
CCN1CCN(C(=O)NC2CCCCC2)CC1	.	-1	1	1	45*	-7	0
COCCn1nnnc1C(C(C)C)N1CCN(C(=O)c2ccco2)CC1 (configuration not stated)	-22	0	2	-4	-7	1	.
Cc1noc(-c2ccccc2)c1NC(=O)Nc1ccc2nc([C@H]3C[C@H](O)[C@@H](CO)O3)[nH]c2c1	.	.	.	.	17*	.	2
O=C(NC(=S)Nc1ccc([N+](=O)[O-])cc1O)C1CCCCC1	.	-5	1	-2	16*	-5	0
O=[N+]([O-])c1ccc(N2CCN(Cc3ccccc3)CC2)c2c1no[n+]2[O-]	.	.	.	.	32*	.	5
Nc1ccc2c(O)cc(S(=O)(=O)O)cc2c1	.	0	51	-63	137*	58*	3
Cc1cc2cc(CNC(=O)c3ccc(S(=O)(=O)N4CCCC4)cc3)ccc2n1C	-5	-4	0	-5	23*	4	6
O=C(COC(=O)c1c(F)cccc1Cl)NCC1CCCCC1	.	-5	-1	12	10	-7	.
CC1CCCN(C(=O)CSc2nc3ncccc3[nH]2)C1 (configuration not stated)	-8	0	-3	12	17*	-4	-1
CSCC[C@H](NC(=O)[C@@H]1Cc2ccccc2CN1)C(=O)Nc1ccc2c(c1)OCO2	.	-1	0	3	-6	-6	.
CCCCC1=CC2=C(c3ccco3)C(=O)C(C)(OC(=O)c3ccc(OC)cc3)C(=O)C2=CN1Cc1ccc2c(c1)OCO2 (configuration not stated)	0	-7	0	-17	-7	14	.
Cc1ccc(NC(=O)COc2coc(CN3CCc4ccccc43)cc2=O)cc1Cl	.	-7	2	5	-3	-4	.
SMILES	EBV gp42 inh	Keap1 Nrf2 FP	C-LANA FP	RTF Ca sens inh	eLon inh	RTF Ca sens act	E coli Lon conf
N#C/C(=C(/O)c1cccs1)c1nc2ccccc2[nH]1	6	0	0	-9	16*	-1	-8
CCOc1ccc(S(=O)(=O)N2CCCCC2)cc1NC(=O)CCNC(=O)c1ccco1	.	-3	1	-6	3	8	.
COc1ccc(C2CC(=O)C(C=NCCCO)=C(O)C2)cc1 (configuration not stated)	.	5	9	-11	44*	8	42*
CNC(=S)N1N=C(c2ccc(Br)cc2)CC1c1ccc(Br)cc1 (configuration not stated)	2	-7	2	3	-4	4	.
Cc1ccc(N2C(=O)[C@@H]3[C@H](C2=O)[C@H]2C=C(C(=O)c4ccccc4)C=CN2[C@@H]3C(=O)c2ccc(Cl)cc2)cc1	-2	-1	2	1	-9	-1	.
COc1ccc(CNCC(O)(c2ccc(Cl)cc2)c2ccc(Cl)cc2)cc1OC	3	-3	0	-2	-5	-2	.
Cc1cc(/C=C(/C#N)c2nc3ccccc3[nH]2)c(C)n1-c1cccc([N+](=O)[O-])c1	-4	1	-1	-6	-2	2	.
COc1ccc(C)cc1NC(=O)CN1C(=O)COc2ccc(C)cc21	.	-4	2	-2	3	3	.
COc1ccc(S(=O)(=O)c2c(O)c3ccc(C(=O)Nc4ccccc4Cl)cc3[nH]c2=O)cc1	.	4	1	-2	25*	-4	9
C[C@H](NC(=O)c1ncn2c1c(=O)[nH]c1ccc(Br)cc12)c1ccccc1	.	.	.	.	-7	.	.
Cc1ccc(C(=O)Nc2nc(=O)n(C(=O)c3ccccc3C)s2)cc1	-6	0	2	3	19*	-3	31*
CCCCNC(=O)c1cc(-c2ccc(OC)cc2)on1	-19	3	-1	1	23*	1	-6
Cc1cccc(C)c1-n1nnnc1C1(C)CCC(=O)N1c1ccc(N2CCOCC2)cc1 (configuration not stated)	.	.	.	.	-1	.	.
O=C1CCC[C@@H]2C=C[C@H](c3ccc(Br)cc3)[C@H]3CCN1[C@@H]32	.	.	.	.	0	.	.
Cc1cc2cc(CNC(=O)c3ccc(S(=O)(=O)N4CCCCC4)cc3)ccc2n1C	18	-6	0	-10	16*	3	-10
CC1CCCCN1C(=O)Cn1nnc(-c2cccnc2)n1 (configuration not stated)	46	1	6	-13	26*	16	0
CSc1ccc(S(=O)(=O)N2CCN(Cc3ccc4c(c3)OCO4)CC2)cc1	-7	-3	-3	-10	-9	-3	.
Nc1cccc2c(O)cc(S(=O)(=O)O)cc12	.	?	117*	15	65*	-12	12
O=C(O)c1ccc2c(=O)n3c(nc2c1)/C(=C/c1ccccc1Br)CC3	.	6	1	2	-3	1	.
COc1cc(NC(=O)CSc2nc3c(c(=O)[nH]2)CCCC3)cc(OC)c1OC	-2	-5	1	-11	16*	5	1
CC1CCCCC1NC(=O)CN1C(=O)c2cccc(N)c2C1=O (configuration not stated)	79*	-1	1	-14	17*	5	26*
O=C(NCCN1CCC(n2c(=O)[nH]c3ccccc32)CC1)c1ccc(Cl)cc1Cl	.	.	.	.	-5	.	.
CS(=O)(=O)Nc1cccc(C2=NN(C(=O)CCCC(=O)O)C(c3cccs3)C2)c1 (configuration not stated)	.	1	1	-6	2	1	.

Screens: PubChem, several laboratories
